# Experimental data: PubChem BioAssay (NCATS)
# Results filed as inconclusive are left out. Where a call stands in place of a potency, no number is given. The source made the active and inactive calls. Calls follow the shape of the dose curve; as a rule, active = well fitted inhibition curve with a large enough effect; inconclusive = small, poorly fitted or top-dose-only effect; inactive = no such curve, though single readings can be large or run the other way.
# Test: BET inhibitor-based combinations targeting novel dependencies in MECOM-rearranged (r) AML: HNT-34 cell line (AID 2202234); also: nearly all actives have a fitted effect of over 35% in size
# Settings: HNT-34 AML viability, CellTiter-Glo luminescence, 48 h; series mostly up to 46 µM
# Method in brief: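 First, 500 cells per well were seeded; next, drugs were pinned as 11-point doses; then plates sat 48 hr in the incubator; finally CellTiter-Glo was added and luminescence read, with AUC and Z-AUC computed.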
# Potency is read from the fitted curve at half-maximal effect.
row,SMILES,Potency
1,Cc1sc2c(c1C)C(c1ccc(Cl)cc1)=NC(CC(N)=O)c1nnc(C)n1-2 (stereo unspecified),148 nM (active)
2,N[C@@H](Cc1ccc(N(CCCl)CCCl)cc1)C(=O)O,3720 nM (active)
3,CC1=C(O)C(=O)C=C2C1=CC=C1[C@@]2(C)CC[C@@]2(C)[C@@H]3C[C@](C)(C(=O)O)CC[C@]3(C)CC[C@]12C,934 nM (active)
4,C#CC1(O)CCC2C3CCC4=CC(=O)CCC4(C)C3CCC21C (stereo unspecified),inactive
5,C[C@]12CC[C@H]3[C@@H](CCC4=CC(=O)CC[C@@]43C)[C@H]1CC[C@H]2OC(=O)CCC1CCCC1,inactive
6,CCN1C[C@]2(OC(=O)c3ccccc3NC(C)=O)CC[C@H](OC)[C@@]34[C@H]5CC6[C@@H](OC)C[C@](O)(C(C[C@@H]23)[C@@H]14)[C@@]5(O)[C@@H]6OC,inactive
